From PubChem BioAssay (NCATS) come the findings set out here.

Where “and” joins values, the source holds several entries; their conditions need not be identical. Identical values can stand only once. Records with an inconclusive call do not appear. Unmarked numbers belong to inactive results. Calls of active or inactive are those of the source. Calls come from the whole dose curve; as a rule, active = well fitted curve in the direction sought with a large enough effect; inconclusive = small, poorly fitted or top-dose-only effect, or another doubt; inactive = no such curve, though single readings can be large; an effect the other way counts as inactive or inconclusive.
% is set by controls: 0 for no effect and ±100 for the full control effect; potency is the fitted concentration of half-maximal effect.
Note: nearly all actives have a fitted effect of over 70% in size.

The nature of the first test: Primary qHTS for inhibitors of nuclear receptor binding SET domain protein 2 (NSD2) in an isogenic RCH-ACV NSD2 p.E1099K mutant (9B) (AID 1645876). The conditions noted are these: RCH-ACV NSD2 E1099K (9B) viability, CellTiter-Glo, 72 h; series mostly up to 44.9 µM; activity change, negative = viability loss: at the top concentration. A general note: qHTS replaces the single test concentration by a dilution series.
As for `CC(C)NC(=O)N1CC[C@H](N=C2Nc3cc(F)ccc3N(CC(F)F)c3ccc(Cl)cc32)C1`, the activity change, negative = viability loss was -17% [at 9.23 µM].
For `CO[C@@H]1CC(OC2CCC3(C)C(CCC45CCC(C6=CC(=O)OC6)C(C)(CCC43)C5=O)C2)O[C@H](C)[C@@H]1O[C@@H]1O[C@H](CO[C@@H]2O[C@H](CO)[C@@H](O)[C@H](O)[C@H]2O)[C@@H](O)[C@H](O)[C@H]1O` (stereo partly drawn), the Potency is 1.73 µM (active).
Same read-out and setting: for `C=C1CC[C@@H](O)[C@]2(C)C[C@H]3OC(=O)C(=C)[C@H]3CC12` (stereo partly drawn) the value was 16.3 µM (active); for `COc1ccc(C2=NC(c3ccc(Cl)cc3)C(c3ccc(Cl)cc3)N2C(=O)N2CCNC(=O)C2)c(OC(C)C)c1` (stereo not drawn), 5.78 µM (active); for `COc1ccc(CCc2nc3c(C)c(-c4c(C)noc4C)c(C)cc3n2CCN2CCOCC2)cc1`, 18.3 µM (active).
With `Cc1ccc(-c2ncccn2)c(C(=O)N2C[C@H](COc3ccc(F)cn3)CC[C@H]2C)c1`, the “activity change, negative = viability loss” value was -17.9%.
With `Nc1nc(Nc2ccc3c(c2)CCC(N2CCCC2)CC3)nn1-c1cc2c(nn1)-c1ccccc1CCC2` (stereo not drawn), the Potency was 1.63 µM (active).
The same measure, in the same setting: for `O=C(NCCCNC(=O)c1ccc[nH]c1=O)c1cc(-c2ccccc2)on1` the value was 8.33 µM (active); for `CCC[C@H](N[C@H]1CCc2cc(F)cc(F)c2C1)C(=O)Nc1cn(C(C)(C)CNCC(C)(C)C)cn1`, 16.3 µM (active) and 13.2 µM (active); for `C=C1C(=O)OC2/C=C(\C)CC3C=C(CC/C=C(\C)CCC12)C(=O)O3` (stereo not drawn), 12.7 µM (active).
Same read-out and setting: for `C=C1C(=O)O[C@H]2C3=C(C)CCC[C@]3(C)C(=O)C[C@@H]12` the value was 1.83 µM (active).

A further test is described as follows: Primary qHTS for inhibitors of nuclear receptor binding SET domain protein 2 (NSD2) in an RCH-ACV wild type WT cells (2C) (AID 1645877). Conditions: RCH-ACV (leukaemia line) NSD2 WT (2C) viability, CellTiter-Glo, 72 h; series mostly up to 44.9 µM; activity change, negative = cell killing: at the top concentration.
`CC(C)C[C@@H]1NC(=O)[C@@H]2C[C@@]34C[C@@H]5[C@@]6(C)CCCC(C)(C)C6CC[C@@]5(C)N(c5ccccc53)[C@H]4N2C1=O` (stereo partly drawn): the Potency is 3.99 µM (active).
Still for that read-out and setting: next, `C=C1C(=O)OC2/C=C(\CO)CC/C=C(\C=O)C(O)C(OC(=O)C(C)CC)C12` (stereo not drawn): 2.01 µM (active).
As to `CC1OC(=O)C[C@@H]2C(C(=O)O)=CO[C@@H](O[C@H]3O[C@H](CO)[C@@H](O)[C@H](O)[C@H]3O)[C@H]12` (stereo partly drawn), the “activity change, negative = cell killing” value was -0.444%.
Still for that read-out and setting: next, `CC1CC(=O)C2=C(C1)C1OC1C1(O)C2C(=O)c2cccc(O)c2C1O` (stereo not drawn): -94.9%.
Consider `CC1(C)C2CCC(CO[C@@H]3O[C@H](CO[C@@H]4OC[C@](O)(CO)[C@H]4O)[C@@H](O)[C@H](O)[C@H]3O)C1C2` (stereo partly drawn), for which the “outcome” value is “inactive [at 17.3 µM]”.
Take `Cn1cc(-c2cnn3c(N)c(Br)c(C4CCCNC4)nc23)cn1` (stereo not drawn): the Potency was 1.05 µM (active).
Same read-out and setting: next, `CC[C@@H](C)Nc1cc(C(=O)NC2CC3CCC(C2)N3c2ccc(C(=O)C3CC3)cn2)c(C)cc1C(N)=O` (stereo partly drawn): 0.132 µM (active).
Same read-out and setting: for `OC1C=C2C3CN(Cc4cc5c(cc43)OCO5)C2CC1O` (stereo not drawn) the value was 7.28 µM (active); for `C=C1C(=O)O[C@@H]2[C@H]1CCC(C)=C(CCC(=O)O)[C@@]2(C)O`, 10.3 µM (active); for `C=CS(=O)(=O)NC1CCN(C(=O)CNc2cc(I)c(Cl)cc2OC)CC1`, 3.25 µM (active).
Same read-out and setting: next, `COc1ccc(CCO[C@@H]2O[C@H](CO[C@H]3OC[C@](O)(CO)[C@H]3O)[C@@H](OC(=O)/C=C/c3ccc(O)c(O)c3)[C@H](O[C@@H]3O[C@@H](C)[C@H](O)[C@@H](O)[C@H]3O)[C@H]2O)cc1OC`: 4.83 µM (active); `Nc1nc(Cl)nc2c1ncn2C1OC(CO)C(O)C1F` (stereo not drawn): 0.0082 µM (active).
With `CC1(C)CCC2(C(=O)OC3OC(COC4OC(CO)C(O)C(O)C4O)C(O)C(O)C3O)CCC3(C)C(=CCC4C5(C)CCC(OC6OCC(O)C(O)C6O)C(C)(C)C5CCC43C)C2C1O` (stereo not drawn), the activity change, negative = cell killing is -18.7% [at 9.23 µM].
Consider `COC(=O)C1=CO[C@@H](O[C@@H]2O[C@H](CO)[C@@H](O)[C@H](O)[C@H]2O)[C@H]2[C@@H]1C=C[C@]21C=C([C@H](C)OC(=O)/C=C/c2ccc(O)cc2)C(=O)O1`, for which the Potency was 0.483 µM (active).
On to `COc1cc(O)c2c(c1)C1OC1C[C@H](O)[C@H](O)C(=O)/C=C\C[C@H](C)OC2=O` (stereo partly drawn), for which the Potency was 2.05 µM (active).
As to `CC(=O)OC[C@]12[C@H](OC(C)=O)C(=O)[C@@H]3[C@@H](O)[C@@]14O[C@@]3(C)COC(=O)c1cccnc1[C@@H](C)[C@H](C)C(=O)O[C@@H]([C@H](O)[C@@H]2OC(C)=O)[C@]4(C)O`, the Potency is 5.41 µM (active).
On the same count and under the same terms, next, `COc1cc2c(NC3CCN(C(C)C)CC3)nc(N3CCC(F)(F)CC3)nc2cc1OCCCN1CCCC1`: 11.5 µM (active).
